# From PubChem BioAssay (NCATS)
# “And” between values parts separate entries of the source, which are not always exact repeats. Identical values can stand only once. Records with an inconclusive call do not appear. The source made the active and inactive calls. Unless noted, calls come from the whole dose curve; as a rule, active = well fitted curve in the direction sought with a large enough effect; inconclusive = small, poorly fitted or top-dose-only effect, or another doubt; inactive = no such curve, though single readings can be large; an effect the other way counts as inactive or inconclusive.
# Assays:
# [1] = biological target: Cytochrome P450 2D6 (Homo sapiens) (UniProt P10635); assay: Cytochrome P450 family 2 subfamily D member 6 (CYP2D6) small molecule antagonists: luciferase biochemical (cell-free) qHTS assay (AID 1645840; active = well fitted curve in the direction sought with a large enough effect in the repeat runs; an effect the other way counts as inactive or inconclusive; note: nearly all actives have a fitted effect of over 55% in size; note: potency is the fitted concentration of half-maximal effect; for activity change, negative = inhibition: % is set by controls: 0 for no effect and ±100 for the full control effect)
# In short: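 P450-Glo luminescent screen: recombinant CYP2D6 enzyme–proluciferin substrate mix preincubated with compound 10 min at room temperature, then NADPH regeneration added for 1 h at room temperature. Detection reagent added for 20 min; luciferin light read as relative luminescence units.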
# [2] = biological target: Cytochrome P450 2C9 (Homo sapiens) (UniProt P11712); assay: Cytochrome P450 family 2 subfamily C member 9 (CYP2C9) small molecule antagonists: luciferase biochemical (cell-free) qHTS assay (AID 1645842; active = well fitted curve in the direction sought with a large enough effect in the repeat runs; an effect the other way counts as inactive or inconclusive; note: potency is the fitted concentration of half-maximal effect; nearly all actives have a fitted effect of over 55% in size)
# In short: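 Luminescence, after 20 min with luciferin detection reagent, reflected CYP2C9 turnover during a 1 h NADPH-driven reaction at 37C. Enzyme-substrate mix contained 0.4% bovine serum albumin and was preincubated with compound 10 min at room temperature.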
# [3] = biological target: Glutathione peroxidase 1 (Homo sapiens) (UniProt P07203); assay: Primary qHTS Assay for Inhibitors of Recombinant Selenoprotein Glutathione Peroxidase 1 (GPX1) (AID 1845191); note: nearly all actives have a fitted effect of over 65% in size; note: potency is the fitted concentration of half-maximal effect
# In short: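 GR-coupled assay: compounds preincubated 30 min at room temperature with GPX1, then reaction started with CHP; final 10 nM GPX1, 1 mM GSH, 0.5 mM CHP, 0.5 mM NADPH, 100 nM GR, 0.01% BSA, pH 7.5 Tris buffer. NADPH fluorescence (340/450 nm) read at 0 and 15 min.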
# [4] = Primary qHTS for inhibitors of nuclear receptor binding SET domain protein 2 (NSD2) in an isogenic RCH-ACV NSD2 p.E1099K mutant (9B) (AID 1645876); note: nearly all actives have a fitted effect of over 70% in size; note: potency is the fitted concentration of half-maximal effect
# [5] = Primary qHTS for inhibitors of nuclear receptor binding SET domain protein 2 (NSD2) in an RCH-ACV wild type WT cells (2C) (AID 1645877); note: nearly all actives have a fitted effect of over 70% in size; note: potency is the fitted concentration of half-maximal effect
# [6] = biological target: N-terminal Xaa-Pro-Lys N-methyltransferase 1 (Homo sapiens) (UniProt Q9BV86); assay: Confirmatory qHTS for Inhibitors of N-terminal methyltransferase 1 (NTMT1): MTaseGlo Assay (AID 1645874); note: potency is the fitted concentration of half-maximal effect; nearly all actives have a fitted effect of over 65% in size
# In short: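 qHTS format: NTMT1 125 nM, SAM 100 uM, peptide SPKRIA 1 uM final; 15 min compound preincubation, 30 min reaction at room temperature. MTase-Glo luminescence.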
# [7] = biological target: Catechol O-methyltransferase (Homo sapiens) (UniProt P21964); assay: Confirmatory Screen for Target Class Profiling of Small Molecule Inhibitors of Methyltransferases (AID 1745852; calls by dose curve; for activity change, negative = inhibition: % is set by controls: 0 for no effect and ±100 for the full control effect); settings: MTase-Glo luminescence, SAH detection, recombinant enzyme; measured here: COMT max response; stronger effect = lower value
# [8] = biological target: Guanidinoacetate N-methyltransferase (Homo sapiens) (UniProt Q14353); assay: as above; settings: activity change, negative = inhibition: at 57.3 µM (top of the series) unless noted
# [9] = biological target: Nicotinamide N-methyltransferase (Homo sapiens) (UniProt P40261); assay: as above; settings: MTase-Glo luminescence, SAH detection, recombinant enzyme; measured here: NNMT max response; stronger effect = lower value
# [10] = biological target: Phenylethanolamine N-methyltransferase (Homo sapiens) (UniProt P11086); assay: as above; settings: MTase-Glo luminescence, SAH detection, recombinant enzyme; measured here: PNMT max response; stronger effect = lower value
# Chain of Phenylethanolamine N-methyltransferase (Homo sapiens) (P11086 whole entry, looked up): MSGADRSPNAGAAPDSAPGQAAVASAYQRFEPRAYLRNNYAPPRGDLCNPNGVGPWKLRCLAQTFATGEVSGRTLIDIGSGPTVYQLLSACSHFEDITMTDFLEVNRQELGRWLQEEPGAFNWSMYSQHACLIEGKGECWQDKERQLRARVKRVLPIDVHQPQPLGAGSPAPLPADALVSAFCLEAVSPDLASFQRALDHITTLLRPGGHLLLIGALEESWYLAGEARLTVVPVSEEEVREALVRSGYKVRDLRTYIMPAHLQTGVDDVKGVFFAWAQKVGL
# Chain of Cytochrome P450 2C9 (Homo sapiens) (P11712 whole entry, looked up): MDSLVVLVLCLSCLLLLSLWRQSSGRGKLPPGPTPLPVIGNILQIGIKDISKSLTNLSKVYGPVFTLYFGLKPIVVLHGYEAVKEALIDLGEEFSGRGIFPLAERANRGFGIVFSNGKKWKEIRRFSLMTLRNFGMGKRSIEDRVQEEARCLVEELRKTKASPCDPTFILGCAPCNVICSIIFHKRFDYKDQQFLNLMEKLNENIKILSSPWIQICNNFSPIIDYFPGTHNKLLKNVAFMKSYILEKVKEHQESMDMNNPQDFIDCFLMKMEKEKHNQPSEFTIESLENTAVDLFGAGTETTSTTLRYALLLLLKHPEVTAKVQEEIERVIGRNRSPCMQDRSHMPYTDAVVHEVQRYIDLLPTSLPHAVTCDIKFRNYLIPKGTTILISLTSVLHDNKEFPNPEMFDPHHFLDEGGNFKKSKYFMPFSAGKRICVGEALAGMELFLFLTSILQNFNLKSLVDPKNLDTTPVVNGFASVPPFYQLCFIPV
# Chain of Glutathione peroxidase 1 (Homo sapiens) (P07203 whole entry, looked up): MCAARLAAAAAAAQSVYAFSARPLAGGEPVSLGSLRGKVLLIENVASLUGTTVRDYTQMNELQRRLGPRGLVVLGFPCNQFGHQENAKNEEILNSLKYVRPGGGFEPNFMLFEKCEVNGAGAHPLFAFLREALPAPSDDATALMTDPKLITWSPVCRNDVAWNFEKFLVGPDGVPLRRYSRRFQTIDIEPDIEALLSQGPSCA
# Chain of Cytochrome P450 2D6 (Homo sapiens) (P10635 whole entry, looked up): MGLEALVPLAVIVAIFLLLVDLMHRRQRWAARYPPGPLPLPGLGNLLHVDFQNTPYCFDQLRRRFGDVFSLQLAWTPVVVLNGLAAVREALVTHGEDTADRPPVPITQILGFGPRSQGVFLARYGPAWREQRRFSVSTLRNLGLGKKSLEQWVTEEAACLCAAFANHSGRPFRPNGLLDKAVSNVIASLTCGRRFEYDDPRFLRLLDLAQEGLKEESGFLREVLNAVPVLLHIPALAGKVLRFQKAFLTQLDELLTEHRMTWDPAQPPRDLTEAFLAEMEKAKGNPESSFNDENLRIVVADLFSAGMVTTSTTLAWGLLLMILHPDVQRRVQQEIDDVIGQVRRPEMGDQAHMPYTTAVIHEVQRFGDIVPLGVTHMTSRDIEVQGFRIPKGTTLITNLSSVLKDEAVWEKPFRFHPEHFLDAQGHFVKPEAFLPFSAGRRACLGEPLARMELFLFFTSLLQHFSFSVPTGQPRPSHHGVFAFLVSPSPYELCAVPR
# Chain of Catechol O-methyltransferase (Homo sapiens) (P21964 whole entry, looked up): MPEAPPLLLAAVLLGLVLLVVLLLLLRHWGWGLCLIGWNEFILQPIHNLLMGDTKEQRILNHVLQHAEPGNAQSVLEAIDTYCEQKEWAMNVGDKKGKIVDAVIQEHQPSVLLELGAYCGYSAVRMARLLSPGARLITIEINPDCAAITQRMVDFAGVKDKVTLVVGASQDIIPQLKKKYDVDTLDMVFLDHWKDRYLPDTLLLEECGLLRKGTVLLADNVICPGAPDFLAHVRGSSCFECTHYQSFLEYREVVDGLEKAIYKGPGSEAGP
# Chain of Nicotinamide N-methyltransferase (Homo sapiens) (P40261 whole entry, looked up): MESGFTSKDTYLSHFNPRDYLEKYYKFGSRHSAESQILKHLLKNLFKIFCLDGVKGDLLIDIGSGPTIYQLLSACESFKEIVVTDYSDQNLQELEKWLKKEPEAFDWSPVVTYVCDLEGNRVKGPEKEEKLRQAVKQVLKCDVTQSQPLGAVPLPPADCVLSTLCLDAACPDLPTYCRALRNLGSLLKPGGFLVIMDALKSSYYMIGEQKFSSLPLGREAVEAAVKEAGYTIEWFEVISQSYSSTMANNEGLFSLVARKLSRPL
# Chain of N-terminal Xaa-Pro-Lys N-methyltransferase 1 (Homo sapiens) (Q9BV86 whole entry, looked up): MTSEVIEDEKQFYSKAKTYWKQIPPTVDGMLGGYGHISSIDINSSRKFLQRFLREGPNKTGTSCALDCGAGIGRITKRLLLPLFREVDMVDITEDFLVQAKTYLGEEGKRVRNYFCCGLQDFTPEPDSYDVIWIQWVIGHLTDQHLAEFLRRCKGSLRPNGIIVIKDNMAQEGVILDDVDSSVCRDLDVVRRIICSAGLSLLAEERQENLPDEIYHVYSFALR
structure (smiles),measurement,setting,value
CCCC(=O)C1CCN(c2ncnc3c2CN(C(=O)c2ccc(-c4ccccc4)cc2)CC3)CC1,Potency,[1],21.3 µM (active)
same,Potency,[2],3.01 µM (active)
same,Potency,[3],inactive
CCNC(=O)Nc1ccc(-c2nc3c(c(N4CCOC[C@@H]4C)n2)CCN(c2ncccn2)C3)cc1,Potency,[1],10.7 µM (active)
same,Potency,[4],72.8 nM (active)
same,Potency,[5],0.103 µM (active)
COc1cc2ncnc(N3CCC(Oc4cnc5ccccc5n4)C3)c2cc1OC (stereo not drawn),Potency,[1],inactive
same,Potency,[2],10.7 µM (active)
same,Potency,[4],258 nM (active)
same,Potency,[3],inactive
O=S(=O)(NC1CCC(c2cc(F)ccc2F)(S(=O)(=O)c2ccc(Cl)cc2)CC1)C(F)(F)F (stereo not drawn),Potency,[1],19 µM (active)
same,Potency,[2],0.425 µM (active)
same,Potency,[3],inactive
C=CC(=O)Nc1cc(Nc2nccc(-c3c[nH]c4ccccc34)n2)c(OC)cc1N(C)CCN(C)C,Potency,[1],inactive
same,Potency,[2],8.49 µM (active)
same,Potency,[3],inactive
Cc1ccc(-c2ccc3ncc4c(c3n2)n(C2CCN(C(=O)[C@H](C)O)CC2)c(=O)n4C)cn1,Potency,[1],inactive
same,Potency,[6],39.8 µM (active)
same,Potency,[4],74.2 nM (active)
same,Potency,[5],0.0742 µM (active)
same,Potency,[3],22.7 µM (active)
Cn1ncnc1COc1nn2c(-c3cc(F)ccc3F)nnc2cc1C(C)(C)C,Potency,[1],inactive
same,Potency,[2],9.52 µM (active)
same,Potency,[5],1.03 µM (active)
same,Potency,[3],inactive
C[C@H](C(=O)NC1CCCC1)N(C(=O)Cn1nnc(-c2ccc3c(c2)OCO3)n1)C1CCCCC1,Potency,[1],19 µM (active)
same,Potency,[2],2.68 µM (active)
same,Potency,[3],inactive
O=C(Nc1ccc(-c2ccncc2)cc1)N[C@H](CO)c1ccccc1,Potency,[1],10.7 µM (active)
same,Potency,[2],10.7 µM (active)
same,Potency,[5],23 µM (active)
same,Potency,[3],inactive
CSc1ccc(C(=O)N[C@@H]2CCCC[C@@H]2NC(=O)CNC(=O)c2cc(C(F)(F)F)ccc2NC(=O)NC(C)C)cc1,Potency,[1],9.52 µM (active)
same,Potency,[2],3.01 µM (active)
same,Potency,[3],inactive
CC(C)(C(=O)NCC(F)(F)C(F)(F)F)C(=O)NC1C(=O)Nc2ccccc2-c2ccccc21 (stereo not drawn),Potency,[1],10.7 µM (active)
same,Potency,[2],9.52 µM (active)
same,Potency,[5],14.5 µM (active)
N#CC(c1ccnc(OCc2ccc(CN3CCOCC3)cc2)n1)c1nc2ccccc2s1 (stereo not drawn),Potency,[1],inactive
same,Potency,[2],10.7 µM (active)
same,Potency,[4],inactive
same,Potency,[3],inactive
Cc1ccc(-c2c(C(=O)CF)n(CCCO)c3ncnc(N)c23)cc1,Potency,[1],inactive
same,Potency,[2],21.3 µM (active)
same,Potency,[3],inactive
O=C(O)c1c(O)c(-c2ccccc2)nc2ccccc12,Potency,[1],inactive
same,Potency,[4],inactive
same,Potency,[5],inactive
COc1cc(Nc2nc3ccccc3nc2NS(=O)(=O)c2ccc(NC(=O)c3ccc(OC)c(C)c3)cc2)cc(OC)c1,Potency,[1],inactive
same,Potency,[2],3.79 µM (active)
same,Potency,[3],inactive
Oc1ccc2nc(CN3CCC(Cc4ccccc4F)CC3)[nH]c2c1,Potency,[1],0.0379 µM (active)
same,Potency,[2],10.7 µM (active)
same,Potency,[3],inactive
Cc1csc(NC(=O)c2ccc(COc3cccc(Cl)c3)o2)n1,Potency,[1],19 µM (active)
same,Potency,[2],7.56 µM (active)
same,Potency,[3],inactive
CON(C)C(=O)[C@H](O)[C@H](Cc1ccccc1)NC(=O)c1cc2cc(Cl)ccc2[nH]1,Potency,[1],21.3 µM (active)
same,Potency,[2],10.7 µM (active)
same,Potency,[3],inactive
Cc1ccccc1NC(=O)Nc1ccc(CC(=O)N(C)[C@@H](CC(C)C)C(=O)NCC[C@H](NC(=O)[C@@H]2CCCN2S(=O)(=O)c2cc(Cl)cc(Cl)c2)C(=O)O)cc1,Potency,[1],inactive
same,Potency,[4],inactive
same,Potency,[5],inactive
same,Potency,[3],inactive
Cn1c2ccc(F)cc2c2c(C(=O)N3CCCC3)cn(-c3ccccc3)c(=O)c21,Potency,[1],inactive
same,Potency,[4],inactive
same,Potency,[5],inactive
same,Potency,[3],18 µM (active)
CCOC(=O)Nc1cc(-c2ccc(C)c(NS(C)(=O)=O)c2)nn2c(C)nnc12,Potency,[1],inactive
same,Potency,[4],728 nM (active)
same,Potency,[5],0.515 µM (active)
same,Potency,[3],inactive
N#Cc1ccc(-c2cnc3[nH]cc(NC(=O)c4cccnc4)c3c2)cc1,Potency,[1],inactive
same,Potency,[4],7280 nM (active)
same,Potency,[5],5.15 µM (active)
same,activity,[7],1.05%
same,Potency,[8],inactive
same,activity,[9],2.51%
same,activity,[10],-6.92%
Cn1nnc(-c2ccc(-c3ccc(N4C[C@H](CO)OC4=O)cc3F)cn2)n1,Potency,[1],inactive
same,Potency,[4],inactive
same,Potency,[5],inactive
same,Potency,[3],inactive
CC(=O)SCC(=O)c1ccc(NS(=O)(=O)c2ccc(OCCCN(C)C)cc2)nc1,Potency,[1],inactive
same,Potency,[4],1290 nM (active)
same,Potency,[5],1.15 µM (active)
Nc1nccn2c(C3CCC(C(=O)O)CC3)nc(-c3cc4cccc(Cl)c4[nH]3)c12 (stereo not drawn),Potency,[1],inactive
same,Potency,[4],1.29 µM (active) and 3.72 µM (active)
same,Potency,[5],1.15 µM (active) and 4.17 µM (active)
same,Potency,[3],inactive
C#CCN(Cc1cc2c(=O)[nH]c(C)nc2cc1Br)c1ccc(C(=O)NCc2cccnc2)cc1,Potency,[1],inactive
same,Potency,[4],inactive
same,Potency,[5],0.0023 µM (active)
same,Potency,[3],inactive
COc1ccc(N2CCOCC2)c2sc(NC(=O)N3CCC(C)(O)CC3)nc12,Potency,[1],16.9 µM (active)
same,Potency,[4],inactive
same,Potency,[5],inactive
same,Potency,[3],inactive
Nc1nc(Nc2ccc(S(N)(=O)=O)cc2)n(C(=S)Nc2c(F)cccc2F)n1,Potency,[1],10.7 µM (active)
same,Potency,[4],inactive
same,Potency,[5],inactive
same,Potency,[3],inactive
CN(C)c1nc(NC2CCC(NC(=O)c3ccc(F)c(F)c3)CC2)nc2ccccc12 (stereo not drawn),Potency,[1],5.35 µM (active)
same,Potency,[4],6490 nM (active)
same,Potency,[5],6.49 µM (active)
same,activity,[7],-11.9%
same,"activity change, negative = inhibition",[8],0.153%
same,activity,[9],-27.9%
same,activity,[10],-21.7%
N#Cc1cc(F)cc(-c2nc(-c3ccccn3)no2)c1,Potency,[1],10.7 µM (active)
same,Potency,[4],inactive
same,Potency,[5],inactive
same,Potency,[3],inactive
